# According to PubChem BioAssay (Tox21):
# Where “and” joins values, the source holds several entries; their conditions need not be identical. Identical values can stand only once. Results filed as inconclusive are left out. A call without a number means that no potency is given here. Some compounds were tested as several samples or in several runs, with calls that do not always agree. Calls of active or inactive are those of the source. Unless noted, calls come from the whole dose curve; as a rule, active = well fitted curve in the direction sought with a large enough effect in the repeat runs; inconclusive = weak or mixed curves; inactive = no such curve, though single readings can be large; an effect the other way counts as inactive or inconclusive.
# How the values were obtained:
# [1] = target: Thyrotropin receptor (Homo sapiens) (UniProt P16473); assay: qHTS assay to identify small molecule antagonists of the thyroid stimulating hormone receptor (TSHR) signaling pathway (AID 1259385; calls by dose curve; note: nearly all actives have a fitted effect of over 20% in size)
# Sequence of Thyrotropin receptor (Homo sapiens) (P16473 whole entry, looked up): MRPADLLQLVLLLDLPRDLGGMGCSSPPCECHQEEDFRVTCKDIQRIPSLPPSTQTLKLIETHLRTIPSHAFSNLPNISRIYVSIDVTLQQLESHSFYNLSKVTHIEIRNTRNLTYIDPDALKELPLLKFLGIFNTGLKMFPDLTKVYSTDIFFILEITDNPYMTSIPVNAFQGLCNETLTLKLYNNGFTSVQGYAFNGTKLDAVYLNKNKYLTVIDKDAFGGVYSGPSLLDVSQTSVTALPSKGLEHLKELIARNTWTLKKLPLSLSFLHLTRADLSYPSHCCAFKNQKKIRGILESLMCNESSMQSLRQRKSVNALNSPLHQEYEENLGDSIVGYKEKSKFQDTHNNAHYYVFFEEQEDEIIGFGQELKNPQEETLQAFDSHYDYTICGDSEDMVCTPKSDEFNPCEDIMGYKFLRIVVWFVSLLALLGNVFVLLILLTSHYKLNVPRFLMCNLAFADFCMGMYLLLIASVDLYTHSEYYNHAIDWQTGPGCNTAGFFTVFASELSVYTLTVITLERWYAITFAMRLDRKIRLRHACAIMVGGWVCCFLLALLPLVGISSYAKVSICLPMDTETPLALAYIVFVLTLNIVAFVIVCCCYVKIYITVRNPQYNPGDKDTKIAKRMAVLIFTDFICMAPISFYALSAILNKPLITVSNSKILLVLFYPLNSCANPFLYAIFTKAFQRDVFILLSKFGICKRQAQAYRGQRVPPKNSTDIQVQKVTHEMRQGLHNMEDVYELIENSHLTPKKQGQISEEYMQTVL
# In short: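 TSHR-HEK293 cells (800/well) plated 18 h, then compounds with Ro20-1724 and TSH at 1.5 ng/mL final, 30 min at room temperature. cAMP quantified by HTRF (cAMP-d2/anti-cAMP-cryptate, 1 h); 15 concentrations in triplicate.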
# [2] = qHTS assay to identify small molecule agonists of the estrogen receptor alpha (ER-alpha) signaling pathway in the presence of an antagonist - cell viability counter screen (AID 1259386);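 note: series mostly up to about 92 µM; cells exposed to compounds for 22 h at 37 °C before the viability read; nearly all actives have a fitted effect of over 30% in size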
# In short: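 Steps: 5-day stripped-FBS culture; seed and incubate 24hr; add ICI-182,780 (10.0nM final); pin 15-point compound titration; incubate 22hr at 37C; add CellTiter-Fluor at 21hr; read fluorescence.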
# [3] = target: Progesterone receptor (Homo sapiens) (UniProt P06401); assay: qHTS assay to identify small molecule agonists of the progesterone receptor (PR) signaling pathway (AID 1346784; calls by dose curve; note: nearly all actives have a fitted effect of over 30% in size)
# Sequence of Progesterone receptor (Homo sapiens) (P06401 whole entry, looked up): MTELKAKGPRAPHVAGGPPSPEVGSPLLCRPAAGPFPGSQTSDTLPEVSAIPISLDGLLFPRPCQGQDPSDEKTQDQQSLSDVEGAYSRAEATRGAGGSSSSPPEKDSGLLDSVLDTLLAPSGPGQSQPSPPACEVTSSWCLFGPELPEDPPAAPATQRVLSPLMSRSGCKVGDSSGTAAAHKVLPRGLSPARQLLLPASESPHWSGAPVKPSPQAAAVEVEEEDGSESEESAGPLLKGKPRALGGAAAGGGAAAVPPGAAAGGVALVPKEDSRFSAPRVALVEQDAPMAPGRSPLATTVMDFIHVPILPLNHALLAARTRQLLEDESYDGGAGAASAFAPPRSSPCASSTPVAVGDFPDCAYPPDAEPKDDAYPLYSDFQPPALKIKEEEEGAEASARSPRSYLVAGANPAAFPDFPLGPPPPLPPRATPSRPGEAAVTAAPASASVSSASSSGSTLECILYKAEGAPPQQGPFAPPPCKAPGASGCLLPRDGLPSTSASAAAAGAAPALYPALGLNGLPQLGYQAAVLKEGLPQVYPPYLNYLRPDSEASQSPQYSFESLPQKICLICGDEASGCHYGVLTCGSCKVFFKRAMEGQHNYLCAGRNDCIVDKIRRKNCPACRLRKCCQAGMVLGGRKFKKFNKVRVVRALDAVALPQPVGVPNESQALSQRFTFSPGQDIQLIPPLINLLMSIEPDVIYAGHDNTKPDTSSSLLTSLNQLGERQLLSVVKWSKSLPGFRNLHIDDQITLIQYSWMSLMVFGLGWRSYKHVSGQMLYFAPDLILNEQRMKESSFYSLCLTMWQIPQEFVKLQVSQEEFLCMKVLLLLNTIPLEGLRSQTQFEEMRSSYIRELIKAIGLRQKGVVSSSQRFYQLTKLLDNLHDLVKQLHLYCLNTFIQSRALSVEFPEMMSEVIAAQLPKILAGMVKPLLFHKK
# In short: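 Seed PR-UAS-bla HEK 293T cells (2% charcoal-stripped FBS), incubate 6 hr at 37C; add compounds in DMSO, 16 hr at 37C; add LiveBLAzer B/G substrate, 2 hr RT; read fluorescence intensity.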
# [4] = target: Progesterone receptor (Homo sapiens) (UniProt P06401); assay: qHTS assay to identify small molecule antagonists of the progesterone receptor (PR) signaling pathway (AID 1346795; active = well fitted inhibition curve with a large enough effect in the signal ratio in the repeat runs, not every such curve was filed as active; the % refers to the signal ratio; note: potency is the fitted concentration of half-maximal effect)
# In short: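 Screening used a GripTite HEK293T line with PR-responsive UAS-beta-lactamase. Cells were challenged with compound in the presence of 1 nM R5020 final for 16 hr at 37C; B/G FRET substrate, 2 hr room temperature, fluorescence.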
# [5] = qHTS assay to identify small molecule antagonists of the progesterone receptor (PR) signaling pathway - cell viability counter screen (AID 1346798); note: series mostly up to about 92 µM; nearly all actives have a fitted effect of over 50% in size
# In short: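 Measures cytotoxicity in parallel with the PR antagonist reporter read: HEK293T PR-UAS-bla cells get compound and R5020 for 16 hr, and remaining viable cells are quantified by CellTiter-Glo luminescence.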
# [6] = qHTS assay to identify small molecule agonists of the progesterone receptor (PR) signaling pathway - cell viability counter screen (AID 1346799; calls by dose curve; note: nearly all actives have a fitted effect of over 45% in size)
# In short: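 Using the same plates as the PR reporter screen, HEK293T PR-UAS-bla cells received compounds for 16 hr at 37C and were then lysed with CellTiter-Glo; luminescence was read 30 min later at room temperature.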
# [7] = qHTS assay to identify small molecule antagonists of the TGF-beta/Smad signaling pathway - cell viability counter screen (AID 1346824); note: nearly all actives have a fitted effect of over 50% in size
# In short: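 SBE-bla HEK 293T cells, incubated overnight, then compound plus 0.25 ng/mL TGF-beta1 (stock added) for 5 hr at 37 C. Viability was read in the same wells by CellTiter-Glo luminescence after 30 min at room temperature.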
# [8] = qHTS assay to identify small molecule agonists of the TGF-beta/Smad signaling pathway - cell viability counter screen (AID 1346829); note: top concentration of the series differs between compounds; nearly all actives have a fitted effect of over 45% in size
# In short: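 Cytotoxicity counter screen: CellTiter-Glo luminescence (30 min, room temperature) measured in the SBE-bla HEK 293T reporter wells after 5 hr compound treatment at 37 C and the 2 hr substrate step.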
# [9] = qHTS assay to identify small molecule agonists of the TGF-beta/Smad signaling pathway (AID 1346859; active = well fitted activation curve with a large enough effect in the signal ratio in the repeat runs, not every such curve was filed as active; the % refers to the signal ratio; note: series mostly up to about 77 µM)
# In short: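 Beta-lactamase reporter activity downstream of Smad binding elements was measured in stably transfected HEK 293T cells; compounds were incubated for 5 hr, substrate for 2 hr at room temperature.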
# [10] = target: Thyrotropin-releasing hormone receptor (Homo sapiens) (UniProt P34981); assay: qHTS assay to identify small molecule antagonists of the thyrotropin-releasing hormone receptor (TRHR) signaling pathway (AID 1346877; active = well fitted inhibition curve with a large enough effect in the repeat runs, not every such curve was filed as active; note: series mostly up to about 51 µM)
# Sequence of Thyrotropin-releasing hormone receptor (Homo sapiens) (P34981 whole entry, looked up): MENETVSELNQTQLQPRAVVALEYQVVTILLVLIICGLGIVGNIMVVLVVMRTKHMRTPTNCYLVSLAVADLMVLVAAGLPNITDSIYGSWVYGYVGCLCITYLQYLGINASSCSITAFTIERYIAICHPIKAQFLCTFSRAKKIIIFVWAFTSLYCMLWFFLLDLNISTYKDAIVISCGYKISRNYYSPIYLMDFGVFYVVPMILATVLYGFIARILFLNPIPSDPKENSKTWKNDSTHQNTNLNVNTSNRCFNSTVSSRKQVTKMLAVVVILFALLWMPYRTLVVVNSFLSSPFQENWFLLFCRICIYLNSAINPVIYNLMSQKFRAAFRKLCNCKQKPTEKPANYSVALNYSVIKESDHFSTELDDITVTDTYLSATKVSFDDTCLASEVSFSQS
# In short: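 Human TRHR in HEK293 cells; inhibition of the intracellular calcium rise triggered by 1 nM TRH was followed by fluorescence over 3 min. Compounds were run at 15 concentrations, three replicates each.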
# [11] = Caspase-3/7 induction in HepG2 cells by small molecules, qHTS assay (AID 1346978); note: nearly all actives have a fitted effect of over 15% in size; note: potency is the fitted concentration of half-maximal effect
# In short: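 Wild-type HepG2 cells, 2,000/well, settled 5 hr at 37 C and 5% CO2, then compound-treated for 17 hr; caspase-3/7 activity read by luminescent Caspase-Glo 3/7 after 30 min at room temperature.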
# [12] = Caspase-3/7 induction in CHO-K1 cells by small molecules, qHTS cell viability counter screen (AID 1346979); note: nearly all actives have a fitted effect of over 35% in size; note: potency is the fitted concentration of half-maximal effect
# In short: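 Multiplexed with Caspase-Glo 3/7 in CHO-K1 cells, this counter screen added CellTiter-Fluor after 16hr of compound exposure and recorded fluorescence 1hr later.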
# [13] = Caspase-3/7 induction in CHO-K1 cells by small molecules, qHTS assay (AID 1346980); note: nearly all actives have a fitted effect of over 15% in size
# In short: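 Wild-type CHO-K1 cells exposed to compounds for 17hr at 37 C, 5% CO2. Caspase-3/7 activity then measured by Caspase-Glo 3/7 luminescence after 30min at room temperature.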
# [14] = Caspase-3/7 induction in HepG2 cells by small molecules, qHTS cell viability counter screen (AID 1346981); note: nearly all actives have a fitted effect of over 30% in size; note: potency is the fitted concentration of half-maximal effect
# In short: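 The parent HepG2 line is plated at 2,000 cells per well and rested 5 hr before compound pinning from DMSO stocks. Following a 16-hr treatment at 37 C, a fluorogenic live-cell substrate (CellTiter-Fluor) reports viability after 1 hr.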
# [15] = target: Thyrotropin-releasing hormone receptor (Homo sapiens) (UniProt P34981); assay: qHTS assay to identify small molecule agonists of the thyrotropin-releasing hormone receptor (TRHR) signaling pathway (AID 1346891; calls by dose curve;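 note: HEK293 cells expressing TRHR with calcium dye readout; series mostly up to about 58 µM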)
# In short: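 Overnight-plated (18 h, 37 °C, 5% CO2) TRHR-Hek293 cells; 2 h calcium dye at 37 °C; compound in DMSO; 3-min kinetic fluorescence read.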
# [16] = Human pregnane X receptor (PXR) small molecule agonists, qHTS cell viability counter screen (AID 1346977); note: nearly all actives have a fitted effect of over 50% in size
# In short: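 After a 5hr pre-incubation, PXR-Luc HepG2 cells received compounds plus positive control in DMSO and were kept 24hr at 37C. Cell viability was quantified by fluorescence from CellTiter-Fluor added for the final hour.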
# [17] = target: Nuclear receptor subfamily 1 group I member 2 (Homo sapiens) (UniProt O75469); assay: Human pregnane X receptor (PXR) small molecule agonists, qHTS assay (AID 1346982); note: nearly all actives have a fitted effect of over 35% in size; note: potency is the fitted concentration of half-maximal effect
# Sequence of Nuclear receptor subfamily 1 group I member 2 (Homo sapiens) (O75469 whole entry, looked up): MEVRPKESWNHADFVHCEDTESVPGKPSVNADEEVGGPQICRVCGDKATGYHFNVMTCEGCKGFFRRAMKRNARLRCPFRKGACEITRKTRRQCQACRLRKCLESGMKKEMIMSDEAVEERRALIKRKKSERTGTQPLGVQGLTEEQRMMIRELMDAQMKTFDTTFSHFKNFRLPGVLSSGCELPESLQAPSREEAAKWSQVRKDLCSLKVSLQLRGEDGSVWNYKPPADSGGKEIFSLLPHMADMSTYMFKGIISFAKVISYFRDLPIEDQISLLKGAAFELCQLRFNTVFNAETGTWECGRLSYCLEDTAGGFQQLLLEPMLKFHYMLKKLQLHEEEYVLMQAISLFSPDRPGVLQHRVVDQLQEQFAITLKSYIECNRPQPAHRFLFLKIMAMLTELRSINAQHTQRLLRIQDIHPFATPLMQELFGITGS
# In short: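 After plating in 5% charcoal-stripped FBS and a 5 hr rest, PXR-Luc HepG2 cells received compounds in DMSO. Following 24 hr at 37 C, ONE-Glo was added and light output read.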
# [18] = target: Nuclear receptor subfamily 1 group I member 2 (Rattus norvegicus) (UniProt Q9R1A7); assay: Rat pregnane X receptor (rPXR) activation by small molecules, qHTS assay (AID 1346983); conditions: rPXR luciferase reporter cells, One-Glo luminescence, 24 h; stronger effect = higher value; note: nearly all actives have a fitted effect of over 20% in size
# Sequence of Nuclear receptor subfamily 1 group I member 2 (Rattus norvegicus) (Q9R1A7 whole entry, looked up): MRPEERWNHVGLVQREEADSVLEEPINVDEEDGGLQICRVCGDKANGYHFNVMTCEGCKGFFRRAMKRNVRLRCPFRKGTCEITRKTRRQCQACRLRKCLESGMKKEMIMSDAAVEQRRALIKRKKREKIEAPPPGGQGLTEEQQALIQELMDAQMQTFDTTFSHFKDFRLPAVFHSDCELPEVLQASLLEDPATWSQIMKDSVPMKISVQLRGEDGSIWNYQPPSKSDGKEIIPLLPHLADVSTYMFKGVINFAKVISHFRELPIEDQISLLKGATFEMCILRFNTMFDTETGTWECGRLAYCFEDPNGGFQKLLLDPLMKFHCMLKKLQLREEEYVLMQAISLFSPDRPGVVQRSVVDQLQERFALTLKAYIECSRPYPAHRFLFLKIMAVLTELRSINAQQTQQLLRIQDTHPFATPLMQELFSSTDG
# In short: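 Cell-based rPXR activation assay: rPXR cells, 2,000 per well, rested 5hr at 37 C, then exposed to compounds in DMSO for 24 hr at 37 C. Luciferase activity read by One-Glo luminescence after 30 min at room temperature.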
# [19] = target: Nuclear receptor subfamily 1 group I member 2 (Homo sapiens) (UniProt O75469); assay: CYP3A4 induction through human pregnane X receptor (PXR) by small molecules, qHTS assay (AID 1346984); note: nearly all actives have a fitted effect of over 40% in size
# In short: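 Human PXR activation is tracked via CYP3A4 promoter-luciferase in DPX-2 (HepG2) cells. Compounds treat cells for 24hr at 37C, and luminescence is read after One-Glo.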
# [20] = target: Nuclear receptor subfamily 1 group I member 2 (Homo sapiens) (UniProt O75469); assay: Human pregnane X receptor (PXR) activation by small molecules, qHTS assay (AID 1346985); note: nearly all actives have a fitted effect of over 40% in size
# In short: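 DPX-2 cells (HepG2 co-transfected with a PXR response element and a CYP3A4-promoter luciferase construct) were seeded at 2,000 per well, rested 5 hr at 37C, then exposed to DMSO-dissolved compounds for 24 hr. Activation was read as luciferase luminescence.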
SMILES,outcome [1],Potency [2],Potency [3],Potency [4],Potency [5],Potency [6],Potency [7],Potency [8],outcome [9],Potency [10],Potency [11],Potency [12],Potency [13],Potency [14],Potency [15],Potency [16],Potency [17],max activation [18],outcome [19],outcome [20]
Oc1ccc(-c2ccccc2)cc1,inactive,inactive,inactive,15.4 µM (active),inactive,inactive,inactive,inactive,inactive,inactive,inactive,47.9 µM (active) and inactive,inactive,inactive,–,–,–,–,–,–
O=C(CCl)c1ccccc1,inactive,inactive,inactive,inactive,inactive,inactive,inactive,inactive,inactive,–,inactive,68.6 µM (active),inactive,inactive,–,–,–,–,–,–
O=P(Oc1ccccc1)(Oc1ccccc1)Oc1ccccc1,inactive,inactive,inactive,–,inactive,inactive,inactive,inactive,inactive,inactive,inactive,68.2 µM (active),inactive,inactive,inactive,inactive,30.5 µM (active) and 27.3 µM (active),–,–,–
C=CCN(CC=C)C(=O)C(Cl)Cl,inactive,inactive,inactive,inactive,inactive,inactive,inactive,inactive,inactive,inactive,inactive,inactive,inactive,inactive,–,inactive,inactive,–,–,–
CC(C)NC(C)C,inactive,inactive,inactive,–,inactive,inactive,inactive,inactive,inactive,inactive,inactive,inactive,inactive,inactive,inactive,–,–,-0.504% (inactive),inactive,inactive
C=CC(=O)OCCO,inactive,inactive,–,inactive,inactive,inactive,inactive,inactive,inactive,inactive,inactive,55.3 µM (active),inactive,inactive,inactive,inactive,–,–,–,–
Nc1ccc(Cl)cc1N,inactive,inactive,inactive,–,inactive,inactive,inactive,inactive,–,inactive,22.6 µM (active) and 8.89 µM (active),–,inactive,7.92 µM (active),–,–,31.9 µM (active) and 4.33 µM (active),–,–,–
Nc1cccnc1,inactive,inactive,inactive,inactive,inactive,inactive,inactive,inactive,inactive,inactive,inactive,inactive,inactive,inactive,–,–,–,–,–,–
CCCCCCCCC(=O)NCc1ccc(O)c(OC)c1,inactive,inactive,inactive,–,–,–,inactive,inactive,inactive,–,inactive,inactive,inactive,inactive,–,inactive,27.3 µM (active) and inactive,–,–,–
Cc1cc(C)cc(C)c1,inactive,inactive,inactive,–,inactive,inactive,inactive,inactive,inactive,inactive,inactive,inactive,inactive,inactive,inactive,inactive,–,–,–,–
N[C@@H](Cc1ccc(N(CCCl)CCCl)cc1)C(=O)O,inactive,inactive,inactive,inactive,inactive,inactive,inactive,inactive,inactive,inactive,–,29.4 µM (active) and 26.6 µM (active),inactive,26.2 µM (active),inactive,–,–,-1.77% (inactive),–,–
CCCCC(CC)COC(=O)c1ccc(C(=O)OCC(CC)CCCC)c(C(=O)OCC(CC)CCCC)c1 (stereo not drawn),inactive,inactive,inactive,inactive,inactive,inactive,inactive,inactive,inactive,inactive,inactive,inactive,inactive,inactive,inactive,inactive,inactive,–,–,–
CC(C)(OOC(C)(C)c1ccccc1)c1ccccc1,inactive,inactive,inactive,–,inactive,inactive,inactive,inactive,inactive,inactive,inactive,inactive,inactive,inactive,–,–,inactive,–,–,–
CCCCN(CCCC)N=O,inactive,inactive,inactive,–,inactive,inactive,inactive,inactive,inactive,inactive,inactive,inactive,inactive,inactive,inactive,inactive,inactive,–,–,–
CCOC(=O)C(C)OC(=O)c1cc(Oc2ccc(C(F)(F)F)cc2Cl)ccc1[N+](=O)[O-] (stereo not drawn),inactive,inactive,inactive,–,–,–,inactive,inactive,inactive,inactive,inactive,–,inactive,inactive,–,–,30.5 µM (active),–,–,–
Cc1ccccc1[N+](=O)[O-],inactive,inactive,inactive,inactive,inactive,inactive,inactive,inactive,inactive,inactive,inactive,inactive,inactive,inactive,–,inactive,–,–,–,–
CC(C)N(C(=O)SCC(Cl)=C(Cl)Cl)C(C)C,inactive,inactive,inactive,inactive,inactive,inactive,inactive,inactive,inactive,inactive,inactive,inactive,inactive,inactive,inactive,inactive,–,–,–,–
